# Records with an inconclusive call do not appear. Entries that show only a call come without a potency. Some structures have more than one record in an assay (separate samples or runs), and their calls can disagree. Activity calls are given as the source filed them. Unless noted, calls follow the shape of the dose curve; as a rule, active = well fitted curve in the direction sought with a large enough effect; inconclusive = small, poorly fitted or top-dose-only effect, or another doubt; inactive = no such curve, though single readings can be large; an effect the other way counts as inactive or inconclusive.
# Columns and labels:
# [1] = test system: Zika virus NS2B-NS3 protease; assay: Primary screen GU AMC qHTS for Zika virus inhibitors (AID 1347154); also: nearly all actives have a fitted effect of over 70% in size
# Outline: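 Fluorogenic AMC-substrate cleavage by noncovalent NS2B-NS3 protease complex (25 nM, pH 8.0 Tris buffer with Tween 20) followed for 15 minutes at room temperature (~20% conversion). Percent inhibition from ex340/em450 signal change, fitted by 4-parameter Hill equation.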
# [2] = Counterscreen qHTS for small molecule stabilizers of the endoplasmic reticulum resident proteome: GLuc-NoTag assay (AID 1508627);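 also: SH-SY5Y cells given compound then 100 nM thapsigargin to empty ER calcium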
# Outline: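 Luminescence of Gaussia luciferase secreted into the medium (coelenterazine, 0.07x final, unlysed cells) was the read-out. Human SH-SY5Y neuroblastoma cells constitutively secreting untagged GLuc received compound for 19 h, then 100 nM thapsigargin for 4 h.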
# [3] = Confirmatory qHTS for small molecule stabilizers of the endoplasmic reticulum resident proteome: Secreted ER Calcium Modulated Protein (SERCaMP) assay (AID 1508628); also: nearly all actives have a fitted effect of over 40% in size; also: potency is read from the fitted curve at half-maximal effect
# Outline: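 SH-SY5Y cells stably expressing GLuc-SERCaMP, treated 16 h with compound (primary 1.53, 7.67, 38.3 uM; confirmation 11 concentrations, up to 76.6 uM), then 100 nM thapsigargin for 4 h. Secreted Gaussia luciferase in medium read by coelenterazine luminescence.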
# [4] = Primary qHTS for small molecule stabilizers of the endoplasmic reticulum resident proteome: Secreted ER Calcium Modulated Protein (SERCaMP) assay (AID 1508630)
# Outline: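 GLuc-SERCaMP-expressing SH-SY5Y cells, pretreated 16 h with compound, are challenged with thapsigargin to empty ER calcium stores; after 4 h, coelenterazine is added directly to the medium and luminescence is imaged.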
# [5] = target: Cytochrome P450 1A2 (Homo sapiens) (UniProt P05177); assay: p450-cyp1a2 (AID 410; calls by dose curve)
# Outline: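 Luminescent readout of luciferin formed from Luciferin-ME by human CYP1A2; data normalized against complete inhibition by 57 uM furafylline. Enzyme 20nM, substrate 100uM at Km, 100mM KPO4 buffer, 60 min reaction at room temperature.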
# [6] = target: Glucocorticoid receptor (Homo sapiens) (UniProt P04150); assay: GR-GFP Redistribution (AID 450;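 active = compounds whose dose series gives a full or clear partial fitted curve of increased nuclear translocation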; also: potency is read from the fitted curve at half-maximal effect); conditions: U2OS GR-GFP nuclear translocation, laser cytometry, 2 h
# [7] = target: Mitogen-activated protein kinase 10 (Mus musculus) (UniProt Q61831); assay: JNK3 AlphaScreen Assay (AID 530; active = well fitted curve in either direction with a large enough effect, not every such curve was filed as active;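 also: kinase came from lysate of stimulated human HepG2 cells; signal reports phosphorylation of biotinylated GST-cJun 1-79 at Ser73 with 10 µM ATP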)
# Outline: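 Compound titrations were preincubated 15 minutes at room temperature with substrate, antibody and pre-activated JNK3-containing HepG2 lysate. Reactions were started with 10 uM ATP and stopped with EDTA-containing bead buffer for AlphaScreen detection.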
# [8] = target: 3',5'-cyclic-AMP phosphodiesterase 4B (Homo sapiens) (UniProt Q07343); assay: qHTS Assay for Inhibitors of PDE-IV (AID 607; active = well fitted activation curve with a large enough effect in the main read-out, with a control signal flat, not every such curve was filed as active)
# Outline: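 The readout is membrane depolarisation from a cAMP-sensing CNG channel, detected with a potential dye at ex 535/em 590. Cells were HEK293-derived (endogenous PDE-IV) at 1000 cells/well, titrated up to 22.9 uM final.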
# [9] = target: Cytochrome P450 2C9 (Homo sapiens) (UniProt P11712); assay: qHTS Assay for Inhibitors and Substrates of Cytochrome P450 2C9 (AID 883); also: nearly all actives have a fitted effect of over 60% in size
# Outline: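 Inhibition of CYP2C9 is scored as loss of luminescence, with 57uM sulphaphenazole defining 100% inhibition. Substrate Luciferin-H is used at 100uM, equal to its KM; enzyme at 10nM in 25mM KPO4, 60 min at 37C with NADPH regeneration.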
# [10] = target: Ubiquitin carboxyl-terminal hydrolase 1 (Homo sapiens) (UniProt O94782); assay: Inhibitors of USP1/UAF1: Pilot qHTS (AID 504865);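 also: rhodamine fluorescence freed from ubiquitin-rhodamine substrate followed over time; top concentration of the series differs between compounds; nearly all actives have a fitted effect of over 35% in size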
# Outline: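 Deubiquitinase activity followed as kinetic rhodamine fluorescence release from 150 nM Ub-Rho. 1 nM USP1/UAF1 with compound, after 15 min room-temperature preincubation, in HEPES pH 7.8 buffer containing TCEP, EDTA, BSA and Tween-20.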
# [11] = target: DNA dC->dU-editing enzyme APOBEC-3G (Homo sapiens) (UniProt Q9HC16); assay: qHTS for inhibitors of Vif-A3G interactions: Validation (AID 588379)
# Outline: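 HeLa cells stably expressing Vif and A3G-eYFP, 700 cells/well, incubated overnight at 37 deg C, then exposed to compound overnight at 37 deg C. Inhibition of Vif-mediated degradation read as increased yellow fluorescence (Ex 488/Em 500-530) by laser-scanning cytometry.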
# [12] = target: Cytochrome P450 2D6 (Homo sapiens) (UniProt P10635); assay: Cytochrome P450 family 2 subfamily D member 6 (CYP2D6) small molecule antagonists: luciferase biochemical (cell-free) qHTS assay (AID 1645840; active = well fitted curve in the direction sought with a large enough effect in the repeat runs; an effect the other way counts as inactive or inconclusive; also: nearly all actives have a fitted effect of over 55% in size)
# Outline: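 P450-Glo luminescent screen: recombinant CYP2D6 enzyme–proluciferin substrate mix preincubated with compound 10 min at room temperature, then NADPH regeneration added for 1 h at room temperature. Detection reagent added for 20 min; luciferin light read as relative luminescence units.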
# [13] = target: Cytochrome P450 2C9 (Homo sapiens) (UniProt P11712); assay: Cytochrome P450 family 2 subfamily C member 9 (CYP2C9) small molecule antagonists: luciferase biochemical (cell-free) qHTS assay (AID 1645842; active = well fitted curve in the direction sought with a large enough effect in the repeat runs; an effect the other way counts as inactive or inconclusive; also: nearly all actives have a fitted effect of over 55% in size)
# Outline: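 Luminescence, after 20 min with luciferin detection reagent, reflected CYP2C9 turnover during a 1 h NADPH-driven reaction at 37C. Enzyme-substrate mix contained 0.4% bovine serum albumin and was preincubated with compound 10 min at room temperature.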
# [14] = Primary qHTS for inhibitors of nuclear receptor binding SET domain protein 2 (NSD2) in an isogenic RCH-ACV NSD2 p.E1099K mutant (9B) (AID 1645876); also: potency is read from the fitted curve at half-maximal effect; nearly all actives have a fitted effect of over 70% in size
# [15] = Primary qHTS for inhibitors of nuclear receptor binding SET domain protein 2 (NSD2) in an RCH-ACV wild type WT cells (2C) (AID 1645877); also: potency is read from the fitted curve at half-maximal effect; nearly all actives have a fitted effect of over 70% in size
# [16] = qHTS assay to identify inhibitors of the type 1 interferon - major histocompatibility complex class I in skeletal muscle: Counter screen cell viability and HiBit confirmation (AID 1347412); conditions: iHSKM muscle cells + IFN-b, HiBiT or CellTiter-Glo, 24 h; also: nearly all actives have a fitted effect of over 60% in size; also: potency is read from the fitted curve at half-maximal effect
# Outline: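 After 24 h with human IFN-beta (4 ng/ml) and compound titrations (top 46 uM final, 1:3, 12 points), HLA-B HiBit myoblasts were lysed for either Nano-Glo HiBiT luminescence or CellTiter Glo viability on paired plates.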
# Sequence of Cytochrome P450 2C9 (Homo sapiens) (P11712 whole entry, looked up): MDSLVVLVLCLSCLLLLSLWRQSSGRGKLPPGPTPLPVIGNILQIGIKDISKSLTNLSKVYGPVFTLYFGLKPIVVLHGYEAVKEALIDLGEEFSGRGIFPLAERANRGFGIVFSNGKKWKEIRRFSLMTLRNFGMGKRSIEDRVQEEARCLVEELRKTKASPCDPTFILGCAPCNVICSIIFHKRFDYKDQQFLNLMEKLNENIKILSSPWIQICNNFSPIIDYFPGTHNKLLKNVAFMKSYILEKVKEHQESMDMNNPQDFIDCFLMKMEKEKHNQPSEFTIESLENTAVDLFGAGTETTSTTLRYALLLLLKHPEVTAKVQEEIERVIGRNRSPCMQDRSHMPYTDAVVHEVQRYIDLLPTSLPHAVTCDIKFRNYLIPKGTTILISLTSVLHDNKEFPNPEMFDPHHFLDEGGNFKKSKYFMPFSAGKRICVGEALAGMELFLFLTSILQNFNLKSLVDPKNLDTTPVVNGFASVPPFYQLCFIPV
# Sequence of 3',5'-cyclic-AMP phosphodiesterase 4B (Homo sapiens) (Q07343 whole entry, looked up): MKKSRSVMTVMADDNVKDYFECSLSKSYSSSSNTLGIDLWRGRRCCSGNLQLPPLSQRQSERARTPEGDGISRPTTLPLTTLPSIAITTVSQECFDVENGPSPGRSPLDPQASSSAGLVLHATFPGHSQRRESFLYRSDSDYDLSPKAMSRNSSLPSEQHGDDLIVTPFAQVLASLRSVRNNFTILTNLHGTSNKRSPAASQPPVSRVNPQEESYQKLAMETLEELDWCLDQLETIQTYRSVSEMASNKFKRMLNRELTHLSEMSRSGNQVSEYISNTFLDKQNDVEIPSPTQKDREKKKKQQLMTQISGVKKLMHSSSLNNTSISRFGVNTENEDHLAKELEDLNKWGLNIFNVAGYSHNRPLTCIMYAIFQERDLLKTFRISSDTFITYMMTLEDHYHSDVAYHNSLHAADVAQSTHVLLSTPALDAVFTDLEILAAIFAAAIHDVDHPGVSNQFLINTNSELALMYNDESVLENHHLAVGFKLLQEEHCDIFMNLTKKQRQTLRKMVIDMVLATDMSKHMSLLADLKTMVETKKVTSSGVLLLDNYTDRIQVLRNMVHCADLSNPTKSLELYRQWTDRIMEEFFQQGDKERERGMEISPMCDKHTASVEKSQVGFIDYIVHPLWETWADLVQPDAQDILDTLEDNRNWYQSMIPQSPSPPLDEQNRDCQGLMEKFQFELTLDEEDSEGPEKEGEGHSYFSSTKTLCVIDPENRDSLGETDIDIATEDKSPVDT
# Sequence of Cytochrome P450 1A2 (Homo sapiens) (P05177 whole entry, looked up): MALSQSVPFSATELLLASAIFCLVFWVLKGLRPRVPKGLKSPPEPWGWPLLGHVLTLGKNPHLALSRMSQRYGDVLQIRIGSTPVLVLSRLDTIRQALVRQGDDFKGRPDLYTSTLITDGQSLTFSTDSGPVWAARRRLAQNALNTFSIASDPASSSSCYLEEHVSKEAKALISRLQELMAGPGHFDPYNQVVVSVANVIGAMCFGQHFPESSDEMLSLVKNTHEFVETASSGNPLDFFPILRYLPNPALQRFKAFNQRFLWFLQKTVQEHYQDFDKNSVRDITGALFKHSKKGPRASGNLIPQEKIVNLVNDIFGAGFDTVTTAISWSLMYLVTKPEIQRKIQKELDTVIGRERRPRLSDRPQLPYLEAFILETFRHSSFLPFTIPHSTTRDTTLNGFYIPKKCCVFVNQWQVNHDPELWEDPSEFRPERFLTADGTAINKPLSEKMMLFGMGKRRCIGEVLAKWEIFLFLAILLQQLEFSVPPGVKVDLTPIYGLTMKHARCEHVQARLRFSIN
# Sequence of Glucocorticoid receptor (Homo sapiens) (P04150 whole entry, looked up): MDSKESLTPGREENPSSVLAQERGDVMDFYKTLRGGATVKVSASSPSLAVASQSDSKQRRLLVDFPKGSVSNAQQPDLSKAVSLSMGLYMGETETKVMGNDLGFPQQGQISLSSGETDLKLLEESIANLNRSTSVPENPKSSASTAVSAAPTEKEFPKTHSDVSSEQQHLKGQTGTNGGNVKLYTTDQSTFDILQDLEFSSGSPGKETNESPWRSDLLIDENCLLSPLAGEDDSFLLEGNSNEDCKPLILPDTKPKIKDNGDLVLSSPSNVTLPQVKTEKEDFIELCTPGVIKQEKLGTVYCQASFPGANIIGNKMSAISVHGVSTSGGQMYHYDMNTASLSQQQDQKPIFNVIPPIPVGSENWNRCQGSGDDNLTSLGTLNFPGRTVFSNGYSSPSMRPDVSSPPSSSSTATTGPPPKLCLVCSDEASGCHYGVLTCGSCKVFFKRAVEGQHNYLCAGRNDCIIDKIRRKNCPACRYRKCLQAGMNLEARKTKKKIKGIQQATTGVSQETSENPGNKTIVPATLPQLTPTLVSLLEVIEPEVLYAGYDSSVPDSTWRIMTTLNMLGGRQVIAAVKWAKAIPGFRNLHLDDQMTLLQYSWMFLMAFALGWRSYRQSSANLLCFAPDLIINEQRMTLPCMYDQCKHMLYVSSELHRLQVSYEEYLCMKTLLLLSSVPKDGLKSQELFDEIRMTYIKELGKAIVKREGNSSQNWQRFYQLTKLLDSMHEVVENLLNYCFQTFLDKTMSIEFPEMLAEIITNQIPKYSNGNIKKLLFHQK
# Sequence of DNA dC->dU-editing enzyme APOBEC-3G (Homo sapiens) (Q9HC16 whole entry, looked up): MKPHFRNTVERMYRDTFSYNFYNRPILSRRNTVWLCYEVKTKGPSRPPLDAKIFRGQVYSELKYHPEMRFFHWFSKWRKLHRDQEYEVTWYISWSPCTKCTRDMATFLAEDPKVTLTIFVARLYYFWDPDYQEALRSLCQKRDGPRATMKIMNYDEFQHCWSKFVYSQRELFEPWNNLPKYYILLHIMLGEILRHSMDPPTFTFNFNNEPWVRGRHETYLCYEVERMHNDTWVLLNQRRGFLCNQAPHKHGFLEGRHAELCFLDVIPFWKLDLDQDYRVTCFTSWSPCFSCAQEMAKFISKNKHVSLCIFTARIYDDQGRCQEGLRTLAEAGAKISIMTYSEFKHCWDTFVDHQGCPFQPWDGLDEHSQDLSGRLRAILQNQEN
# Sequence of Ubiquitin carboxyl-terminal hydrolase 1 (Homo sapiens) (O94782 whole entry, looked up): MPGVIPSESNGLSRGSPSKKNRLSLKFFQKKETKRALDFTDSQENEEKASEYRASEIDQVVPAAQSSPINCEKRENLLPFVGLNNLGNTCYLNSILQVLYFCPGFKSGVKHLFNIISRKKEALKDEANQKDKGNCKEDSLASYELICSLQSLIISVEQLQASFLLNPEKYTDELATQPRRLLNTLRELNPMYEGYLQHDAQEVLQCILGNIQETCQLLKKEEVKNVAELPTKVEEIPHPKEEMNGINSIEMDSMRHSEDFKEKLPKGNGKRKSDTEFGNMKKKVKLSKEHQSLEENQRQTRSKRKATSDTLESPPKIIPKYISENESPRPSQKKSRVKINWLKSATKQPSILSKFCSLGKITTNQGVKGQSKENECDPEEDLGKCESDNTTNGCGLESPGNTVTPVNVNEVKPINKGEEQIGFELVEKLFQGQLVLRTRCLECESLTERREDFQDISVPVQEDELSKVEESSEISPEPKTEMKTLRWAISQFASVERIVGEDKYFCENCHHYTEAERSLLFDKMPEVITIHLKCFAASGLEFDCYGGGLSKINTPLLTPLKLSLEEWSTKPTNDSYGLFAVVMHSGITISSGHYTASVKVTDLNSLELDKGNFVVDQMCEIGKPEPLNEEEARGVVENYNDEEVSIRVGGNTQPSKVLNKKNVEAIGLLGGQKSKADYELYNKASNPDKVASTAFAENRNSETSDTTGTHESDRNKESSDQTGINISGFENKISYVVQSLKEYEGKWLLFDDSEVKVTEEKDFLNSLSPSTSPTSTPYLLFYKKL
# Sequence of Cytochrome P450 2D6 (Homo sapiens) (P10635 whole entry, looked up): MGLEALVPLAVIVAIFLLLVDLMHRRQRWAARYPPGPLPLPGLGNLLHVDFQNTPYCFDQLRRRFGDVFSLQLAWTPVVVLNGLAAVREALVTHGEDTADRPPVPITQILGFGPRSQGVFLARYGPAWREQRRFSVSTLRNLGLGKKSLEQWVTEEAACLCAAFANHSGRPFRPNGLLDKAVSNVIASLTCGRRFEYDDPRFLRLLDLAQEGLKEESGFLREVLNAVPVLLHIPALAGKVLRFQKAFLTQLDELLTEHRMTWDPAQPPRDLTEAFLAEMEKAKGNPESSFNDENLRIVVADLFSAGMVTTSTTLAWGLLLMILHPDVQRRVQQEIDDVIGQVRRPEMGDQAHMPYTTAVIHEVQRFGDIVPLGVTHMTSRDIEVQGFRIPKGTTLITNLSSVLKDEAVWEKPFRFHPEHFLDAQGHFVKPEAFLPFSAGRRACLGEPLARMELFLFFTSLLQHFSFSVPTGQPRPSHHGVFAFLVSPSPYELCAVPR
compound,measurement,setting,value
N[C@@H](CCS(=O)O)C(=O)O,Potency,[1],inactive
same,Potency,[2],inactive
same,Potency,[3],inactive
same,Potency,[4],inactive
COc1ccc(C2Sc3ccccc3N(CCN(C)C)C(=O)[C@@H]2OC(C)=O)cc1 (stereo not given in full),Potency,[1],inactive
same,Potency,[2],inactive
same,Potency,[3],31.6 µM (active) and inactive
C[C@@H](NCc1cc(Br)cc2[nH]c(=O)c(=O)[nH]c12)P(=O)(O)O,Potency,[5],inactive
same,Potency,[6],264 nM (active)
same,Potency,[7],inactive
same,Potency,[8],inactive
same,Potency,[9],inactive
same,Potency,[10],inactive
same,Potency,[11],inactive
same,Potency,[1],inactive
same,Potency,[2],inactive
same,Potency,[3],inactive
C=C1C(=O)O[C@@H]2[C@H]3O[C@]3(C)CC/C=C(\C)CC[C@@H]12,Potency,[1],inactive
same,Potency,[4],inactive
same,Potency,[12],inactive
same,Potency,[13],inactive
same,Potency,[14],3.72 µM (active)
same,Potency,[15],2.09 µM (active)
same,Potency,[16]; HiBiT,7.01 µM (active)
same,"activity change, negative = inhibition","[16]; Viability, at 45.9 µM (top of the series)",0.032% (inactive)

# — PubChem BioAssay (NCATS)
